# Data: article PMC4336329 (PLoS ONE, 2015)
# Hit rate of the full screen: of about 310,000 compounds, about 14,000 (4.5%) showed an effect of 50% or more. The effect is printed as a negative number. This is one part of a sample in which strong results are shown more often than they occur.
# Target: human ether-à-go-go-related gene (hERG) potassium channel (human, UniProt Q12809)
# Test: primary screen, population patch clamp on CHO cells stably expressing hERG; higher = less effect of the substance
# 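Further: peak tail current of the secondary pulse compared with the same well before compound.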
# Sequence of human ether-à-go-go-related gene (hERG) potassium channel (Q12809 whole entry, looked up): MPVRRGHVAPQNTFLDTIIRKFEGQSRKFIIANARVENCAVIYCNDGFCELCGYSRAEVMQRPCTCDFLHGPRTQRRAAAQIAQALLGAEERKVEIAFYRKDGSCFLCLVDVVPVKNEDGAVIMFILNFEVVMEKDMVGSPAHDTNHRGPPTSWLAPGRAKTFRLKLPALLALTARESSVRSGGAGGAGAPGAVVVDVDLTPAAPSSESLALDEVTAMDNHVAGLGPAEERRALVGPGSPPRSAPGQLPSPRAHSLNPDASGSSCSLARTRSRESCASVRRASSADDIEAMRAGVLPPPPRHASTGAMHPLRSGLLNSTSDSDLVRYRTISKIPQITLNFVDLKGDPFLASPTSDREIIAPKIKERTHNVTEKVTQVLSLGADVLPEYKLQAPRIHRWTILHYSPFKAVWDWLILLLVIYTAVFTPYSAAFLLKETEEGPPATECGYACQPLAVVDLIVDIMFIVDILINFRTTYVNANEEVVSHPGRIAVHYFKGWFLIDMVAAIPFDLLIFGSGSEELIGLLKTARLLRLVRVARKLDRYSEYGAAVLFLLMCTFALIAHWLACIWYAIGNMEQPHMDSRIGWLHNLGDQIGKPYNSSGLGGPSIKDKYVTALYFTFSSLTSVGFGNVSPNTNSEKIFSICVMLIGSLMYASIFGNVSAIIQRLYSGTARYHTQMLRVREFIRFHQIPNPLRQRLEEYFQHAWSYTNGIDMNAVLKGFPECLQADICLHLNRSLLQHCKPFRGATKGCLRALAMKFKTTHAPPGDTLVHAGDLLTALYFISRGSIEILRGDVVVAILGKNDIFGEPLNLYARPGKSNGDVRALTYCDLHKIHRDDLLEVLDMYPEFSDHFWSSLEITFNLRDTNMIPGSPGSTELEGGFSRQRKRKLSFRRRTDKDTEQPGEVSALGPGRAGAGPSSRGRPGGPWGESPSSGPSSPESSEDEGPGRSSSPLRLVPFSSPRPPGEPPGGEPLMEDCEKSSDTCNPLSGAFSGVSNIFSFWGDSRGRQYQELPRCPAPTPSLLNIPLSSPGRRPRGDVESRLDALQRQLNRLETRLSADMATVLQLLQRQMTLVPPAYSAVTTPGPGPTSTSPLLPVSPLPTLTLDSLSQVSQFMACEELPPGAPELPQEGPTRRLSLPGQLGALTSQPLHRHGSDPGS
row,Compound,"hERG current change (%, negative = inhibition) at 10uM [%]"
1,CC(OC(=O)C1=COCCO1)C(=O)NC1CCCCC1C (stereo not shown),12.7
2,Cc1ccc(CN2CCN(Cc3cn[nH]c3-c3cccc(F)c3)CC2CCO)o1 (stereo not shown),-25.8
3,Cc1ccc(NC(=O)CSc2nc(=O)n(CCCN(C)C)c3c2CCC3)c(C)c1,-50.6
4,CC(NC(=O)C1CCN(C(=O)[C@@H]2Cc3ccccc3CN2)CC1)c1ccccc1 (stereo partly shown),-25.7
5,O=[N+]([O-])c1ccc(NCCO)c2ncccc12,2.11
6,Cc1ccc2cc(CCNC(=O)c3cccc([N+](=O)[O-])c3)c(=O)[nH]c2c1,-20.2
7,CCN(CC)CCn1c2c(c(SCC(=O)Nc3ccc(C(C)C)cc3)nc1=O)CCC2,-56.9
8,NC1=NC(=Nc2ccc(Cl)cc2)c2ccccc21,-3.81
9,O=C1N(c2cccc(Cl)c2)C(c2cccnc2)N2CCCN12 (stereo not shown),-4.39
10,O=C(CSc1nc2ccc(N3CCOCC3)cc2c(=O)n1CCc1ccccc1)NCC1CCCO1 (stereo not shown),-47
11,CCn1c(CSc2nncn2-c2ccc(OC)cc2)nc2cc(S(=O)(=O)N(C)C)ccc21,-14.5
12,O=C(N/C(=C/c1cccs1)C(=O)N1CCOCC1)c1cccs1,-8.41
13,CN(C)CCN(Cc1ccccc1)C(=O)[C@H](Cc1ccccc1)N1C(=O)c2ccccc2C1=O,-30.1
14,COc1cccc(CCNC(=O)CC2C(=O)NCCN2Cc2ccc(C)o2)c1 (stereo not shown),15.7
15,Nc1c(N2CCN(c3ccccc3)CC2)c2ccccc2oc1=O,-50.1
16,Cc1ccc(S(=O)(=O)c2nc(-c3ccccc3)oc2NCCN2CCOCC2)cc1,3.12
17,O=C(c1ccc(CS(=O)c2ccccc2Cl)o1)N1CCCCCC1 (stereo not shown),14.5
18,CC(NC(=O)c1cccc(S(=O)(=O)N2CCc3ccccc32)c1)c1ccco1 (stereo not shown),-48
19,CCOc1ccc(C(=O)NCC(=O)OCc2c(C)noc2C)cc1OCC,23.2
20,COc1cc(C(=O)NCC(c2ccco2)N2CCCC2)ccc1OCc1c(C)noc1C (stereo not shown),-21.1

row,Compound,"hERG current change (%, negative = inhibition) at 10uM [%]"
1,CCN1/C(=C/c2ccc3cc(C)ccc3[n+]2CC)Sc2ccccc21.[I-],-90.6
2,Cc1cc(C)c(C(=O)CSc2n[nH]c(=O)n2C2CC2)cc1C,-9.54
3,CC(=NCCN1CCN(C(C)=C2C(=O)c3ccccc3C2=O)CC1)C1=C(O)CC(C)(C)CC1=O,-50.5
4,O=C1CC(C(=O)N2CCc3ccccc32)CN1c1ccc(F)cc1 (stereo not shown),-55.3
5,Cc1ccc(C(=O)NC2CCN(C(=O)Nc3ccc(F)cc3)CC2)cc1,1.24
6,CCC(=O)Nc1c2c(nn1-c1ccc(OC)cc1)CS(=O)C2 (stereo not shown),9.94
7,COc1ccc(/C=C/CN2CCCC(C(=O)c3cc(F)ccc3F)C2)cc1 (stereo not shown),-76.4
8,Cc1ccc(-c2csc(=Nc3cccnc3)n2CCCn2ccnc2)cc1C,-70.2
9,Fc1ccc(NCc2nnc(SCc3nnc(-c4ccccc4)o3)n2Cc2ccccc2)cc1,-46
10,C=CCNC(=O)c1ccccc1NS(=O)(=O)c1ccc(SC)cc1,-6.5
11,CC(=O)n1cc([C@H]2C=C(C(=O)N3CCN(Cc4ccc5c(c4)OCO5)CC3)O[C@@H](OCc3ccc(CO)cc3)C2)c2ccccc21,3.43
12,CC(C)c1csc(CN2CCCC(CCC(=O)NCc3ccccc3F)C2)n1 (stereo not shown),-34.3
13,COc1ccccc1C(=O)NCC1(c2ccccc2)CCCC1,1.65
14,CCCOc1ccc(N2CC(C(=O)Nc3ccccc3F)CC2=O)cc1 (stereo not shown),-3.15
15,OCCC1CN(Cc2cnc(N3CCCC3)s2)CCN1C1CCCC1 (stereo not shown),-7.38
16,COc1ccc(N2CCN(CCCn3c(=S)[nH]c4ccccc4c3=O)CC2)cc1,-36.7
17,CCCn1cnc2cc(NCc3cccc(OC)c3)ccc21,-67.2
18,CSc1ccc(CN(C)CC(=O)NCc2ccc(F)cc2)cc1,-70.1
19,CCN(C(=O)Nc1ccccc1)c1ccccc1,4.25
20,COc1ccc(NC(=O)c2nn(C34CC5CC(CC(C5)C3)C4)cc2[N+](=O)[O-])cc1,-0.0263

row,Compound,"hERG current change (%, negative = inhibition) at 10uM [%]"
1,COCc1cc(=O)[nH]c(Nc2nc(C)c3ccccc3n2)n1,-8.74
2,O=C(N/N=C/c1cccc2ccccc12)c1cccs1,20.7
3,COCCNc1c2c(nc3c(-c4ccccc4)c(C)nn13)CCC2,2.2
4,Br.COc1ccc(-c2nc(NC3=NCCCCC3)sc2C)cc1,-26.6
5,Cc1cc(NC(=O)CSc2ncnc3c2cnn3-c2ccccc2)no1,-10.8
6,Cc1ccc(NC(=O)CCCn2nc(C)c3c(C)n(-c4ccccc4)nc3c2=O)cc1C,24.6
7,COc1ccc(CCC(=O)Nc2ncc(C)s2)cc1OC,16.2
8,COc1ccc(/C=N/NC(=O)c2ccc(CN3c4cccc5cccc(c45)S3(=O)=O)cc2)cc1,4.03
9,Cc1ccc(NC(=S)N2CCN(Cc3ccc4c(c3)OCO4)CC2)c(C)c1,-1.01
10,CC(C(=O)NCCN1CCOCC1)c1ccc([N+](=O)[O-])cc1 (stereo not shown),16.7
11,COC(=O)c1sccc1NC(=O)c1c(-c2ccccc2)noc1C,-26.5
12,O=C(c1ccccc1[N+](=O)[O-])N1CCCC(C(=O)N2CCCCCC2)C1 (stereo not shown),10.6
13,CCCCNC(=S)N(C)/N=C/c1ccc(F)cc1,-8.72
14,CCOc1cnc(-c2c(-c3ccccc3Cl)noc2C)o1,-3.56
15,[Cl-].[NH3+]CCCn1c(C(=O)c2ccc(Cl)cc2)c2ccc(C(F)(F)F)cc2[n+]1[O-],-79.2
16,Cn1cc(CN2CCC(n3nccc3NC(=O)Cc3ccccc3)CC2)cn1,-41.8
17,CC(=O)c1ccc(-c2ccc(C(=O)NC3CC(C)(C)NC(C)(C)C3)o2)cc1,-122
18,COCc1cc(CN2CCCC(C(=O)c3cccc(C(F)(F)F)c3)C2)ccc1OC (stereo not shown),-63.1
